Tau fibril FP – blocks human tau fibril formation measured by polarization | AID 1468 | P10636 | K18 P301L tau heparin fibrillization, Alexa594 FP, 6 h | Potency, µM (top dose mostly 57.7 µM), without a hit: top-dose activity, negative = inhibition, actives largely listed as inhibitors | hit rate 0.39% among 280,000; also: nearly all actives have a fitted effect of over 55% in size
Target sequence (P10636 561-689 P618L limits assumed): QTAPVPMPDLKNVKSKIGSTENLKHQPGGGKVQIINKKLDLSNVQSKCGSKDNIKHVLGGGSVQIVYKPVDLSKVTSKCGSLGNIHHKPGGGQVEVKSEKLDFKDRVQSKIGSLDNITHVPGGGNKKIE
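Human tau K18 […] P301L fragment, 15 uM unlabeled plus 0.24 uM Alexa 594-labeled tau (final), with compound and 20 uM heparin in 100 mM sodium acetate pH 7; 6 hr at 37 C, then Alexa 594 FP read.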
Tau ThT inhib – tau fibrillization inhibition (ThT binding). P10636. Potency, µM (titrated, usually from 57.4 µM), inactives show at the highest dose activity, negative = inhibition, usual class: inhibitors. recombinant tau K18 P301L, heparin-induced fibrillization, ThT fluorescence. hit rate 2.1% among 270,000. AID 1460; also: nearly all actives have a fitted effect of over 55% in size
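Fibril formation assay: tau K18 P301L at 15 uM with trace Alexa 594 label, heparin inducer 20 uM, pH 7 sodium acetate buffer, 37 C for 6 hr; endpoint ThT signal.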
GoLoco inh red – inhibitors of human Gai1-RGS12 GoLoco interaction (red fluorophore). Potency, µM (series often up to 61.6 µM), for inactives: at the highest dose activity, negative = inhibition, hits mostly inhibitors. P63096. hit rate 0.44% among 230,000. Gai1:RGS12 GoLoco peptide FP, rhodamine, 10 min; active = well fitted inhibition curve with a large enough effect, not every such curve was filed as active; inactive = no such curve, though single readings can be large or run the other way; also: nearly all actives have a fitted effect of over 30% in size
TR SRC2 fluor cs – counter-screen for TRb-SRC2 inhibitors: fluorescence interference. TRb/SRC2 Texas Red total fluorescence interference. Potency, µM (highest dose often 106 µM), for the others: at the highest dose fluorescence change, negative = quenching. hit rate 0.29% among 280,000. AID 1479; active = well fitted curve in either direction with a large enough effect; inconclusive = small, poorly fitted or top-dose-only effect
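Human TRb ligand-binding domain at 0.6 uM with 20 nM Texas Red SRC2 peptide in Tris buffer containing 1 uM T3 and 5% DMSO, incubated with compound 5 h at ambient temperature. Total fluorescence (555/632 nm) calculated as parallel + 2 × perpendicular.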
TRb SRC2 PPI – TRbeta-SRC2 interaction inhibition | TRbeta-SRC2 peptide binding, fluorescence polarization; receptor liganded with 1 µM T3 | hit rate 0.065% among 280,000 | Potency, µM (top dose mostly 106 µM), inactives show at the highest dose activity change, negative = inhibition, actives largely listed as inhibitors | AID 1469;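 also: plate controls were bound peptide for no effect and peptide without receptor for full effect; nearly all actives have a fitted effect of over 50% in size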
Target sequence (P10828 whole entry, looked up): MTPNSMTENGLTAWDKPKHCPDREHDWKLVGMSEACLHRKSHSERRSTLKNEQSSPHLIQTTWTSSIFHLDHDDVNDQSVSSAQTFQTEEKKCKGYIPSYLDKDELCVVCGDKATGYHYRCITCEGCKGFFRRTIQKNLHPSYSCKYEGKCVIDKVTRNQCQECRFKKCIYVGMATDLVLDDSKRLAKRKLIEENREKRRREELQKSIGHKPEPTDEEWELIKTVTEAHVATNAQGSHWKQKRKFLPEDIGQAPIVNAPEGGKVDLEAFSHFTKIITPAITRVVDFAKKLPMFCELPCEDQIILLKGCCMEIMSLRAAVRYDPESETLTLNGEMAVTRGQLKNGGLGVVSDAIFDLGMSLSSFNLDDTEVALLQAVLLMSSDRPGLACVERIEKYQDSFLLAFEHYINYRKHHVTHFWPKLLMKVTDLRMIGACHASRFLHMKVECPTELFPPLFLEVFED
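TRb LBD 0.6 uM + Texas Red SRC2 peptide 20 nM, 1 uM T3, Tris buffer w/ 5% DMSO; compound pinned, 5 h RT; FP read ex 555/em 632; normalized to unbound and bound controls.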
Tau fluor cs – counter-screen for tau fibril formation inhibitors; tau K18 P301L Alexa594 fluorescence, heparin fibrillization; Potency, µM (top dose mostly 57.7 µM), for the others: at the top dose activity change, negative = decrease; hit rate 0.93% among 280,000; also: nearly all actives have a fitted effect of over 55% in size
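Human tau K18 P301L (15 uM unlabeled, 0.24 uM Alexa 594-labeled) in 100 mM sodium acetate pH 7 with 20 uM heparin, 6 hr at 37 C. ThT 30 uM added, 1 hr ambient; Alexa 594 FP and total fluorescence read at 555/632 nm.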
Starred values were filed as active, the others as inactive; ? = inconclusive; . = no result shown; ! = a repeat was not active; [ ] = remark or other dose. In the library only some 3.2% were active in any assay of this set; here they are far more common. Unless noted, calls follow the shape of the dose curve; as a rule, active = well fitted curve in the direction sought with a large enough effect; inconclusive = small, poorly fitted or top-dose-only effect, or another doubt; inactive = no such curve, though single readings can be large; an effect the other way counts as inactive or inconclusive. Unless noted, % is scaled to controls: 0 for no effect and ±100 for the full control effect; potency is read from the fitted curve at half-maximal effect.

SMILES | Tau fibril FP | Tau ThT inhib | GoLoco inh red | TR SRC2 fluor cs | TRb SRC2 PPI | Tau fluor cs
Cc1ccc(C(=O)c2coc3cc([N+](=O)[O-])c(O)c([N+](=O)[O-])c23)cc1 | -1% | 3.5µM* | -21% | ? | -11% | -28%
Oc1c(C=C2N=c3ccccc3=N2)sc(=S)n1-c1ccccc1 | 5% | 3% | 7% | 32µM*[quencher] | -14%[53 µM] | 1%
COc1cccc(Nc2nc3ccc(OC)cc3s2)c1 | 7% | 13µM* | -2% | 0% | -4% | 13µM*[quencher]
CCN=C1S/C(=C\c2cn(C(C)=O)nc2-c2ccccc2)C(=O)N1CC | -3% | -15% | 11% | -1% | -5% | -21%
CN(/C=C/c1c([N+](=O)[O-])c(=O)n(C)c(=O)n1C)c1ccccc1 | 10%[2.34 µM] | 5% | 12% | -4% | -6% | 3%
COC(=O)C1=C[C@@H](C(=O)OC)[C@@H]2C3=C(C(=O)C2(C)C)[C@H](C)n2c(=O)n(C)c(=O)n2[C@@H]3C1 | . | . | . | 0% | -6% | .
Cc1ccc(NC(=O)c2ccc(NCCCN3CCOCC3)c([N+](=O)[O-])c2)cc1Cl | -1% | 13µM* | 12% | -4% | 5% | ?
COCCNC(=O)CN(C(=O)CCC(=O)Nc1ccccn1)c1ccc(F)c(Cl)c1 | 7% | 6.3µM* | . | -5% | -1% | ?
O=C(Nc1ccccc1F)Nc1cccc2ccc(O)cc12 | ? | 16µM* | 5% | -11% | -5% | 14µM*[quencher]
C=Cc1c(C)c2cc3[nH]c(cc4nc(cc5nc(cc1[nH]2)C(C)=C5CCC(=O)O)C(CCC(=O)O)=C4C)c(C)c3C=C | 25µM* | 16µM* | 13µM*! | 16µM*[fluorescent] | 18µM* | 16µM*[quencher]
CCOP(=O)(OCC)/C(=N/OC(=O)c1ccc(OC)cc1)C(N)=O | 0% | ? | 4.5µM* | 0% | -5% | -13%
CC(C)C[C@H](NC(=O)[C@@H]1CCCN1C(=O)[C@H](CO)NC(=O)[C@H](Cc1ccccc1)NC(=O)CNC(=O)[C@@H]1CCCN1C(=O)[C@@H]1CCCN1C(=O)[C@@H](N)CCCN=C(N)N)C(=O)O | . | . | . | 1% | 5% | .
C[C@H]1O[C@@H](n2cnc3c(N)ncnc32)C[C@@H]1OP(=O)(O)OP(=O)(O)OP(=O)(O)O | . | . | . | -3% | 6% | .
CCN(c1ccccc1)S(=O)(=O)c1ccc2[nH]cc(C(=O)NCCOC)c(=O)c2c1 | ? | 8% | 2% | 2% | -13% | -15%
Cc1ccc(C2=NN=C(NC(=O)CSc3nc(C)cc(C)n3)SC2)cc1 | ? | 13µM* | -10% | 3% | -7% | -18%
CC(=O)CCc1c(C)c2cccc(C)c2[nH]c1=O | -4% | -12% | 6% | -1% | -9% | -14%
O=C(O)c1ccc(N/N=C/c2cc3c(cc2[N+](=O)[O-])OCO3)cc1 | 3% | 14µM* | 12% | -12% | -5% | -29%
COc1cc(CCNC(C)=O)c(C(=O)/C=C/c2cccc(OC)c2OC)cc1OC | 4% | -14% | 4% | -2% | 3% | 0%
CCn1c(O)c(/C=N/N=C2CCCCC2)c2cc(C3=NNC(=O)CC3)ccc21 | -4% | 10µM* | 252% | -7% | 1% | -28%
CCOCCCNc1nc2c(C)cccn2c(=O)c1/C=C1\SC(=S)N(C(C)CC)C1=O (stereo unspecified) | 22µM* | ? | 110% | -8% | -6% | -1%
Cc1ccc(C(C(=O)NCc2ccco2)N(Cc2ccco2)C(=O)CNC(=O)c2ccco2)cc1 (stereo unspecified) | ? | 7.1µM* | . | -3% | -6% | -20%
COc1ccc(NC(=S)N(CCc2c(C)[nH]c3ccc(C)cc23)Cc2ccco2)cc1 | ? | ? | 20% | 0% | 2% | 14µM*[quencher]
OC[C@@H]1O[C@@H](Oc2ccc(O)cc2)[C@H](O)[C@@H](O)[C@@H]1O | . | . | . | 0% | -6% | .
CCOc1cc(/C=N\NC(=O)c2ccc(NC(=O)C(C)(C)C)cc2)ccc1OC(=O)c1ccc(OC)cc1 | -11% | -12% | 12% | -5% | -3% | -6%
O=C(Cn1cc(/C=N/NC(=O)c2ccccc2Br)c2ccccc21)Nc1ccc(F)cc1 | -7% | -14% | 5% | 0% | -2% | 16µM*[quencher]
SMILES | Tau fibril FP | Tau ThT inhib | GoLoco inh red | TR SRC2 fluor cs | TRb SRC2 PPI | Tau fluor cs
CC(=O)c1ccc(NC(=O)CC2Oc3ccc(C)cc3NC2=O)cc1 (stereo unspecified) | -6% | -4% | . | -11% | -1% | -7%
Cc1ccc(NNC(=O)C(O)(c2cccc(C(F)(F)F)c2)c2cccc(C(F)(F)F)c2)cc1 | 1% | -18% | -12% | -8% | 0% | 13µM*[quencher]
N[C@](CC1c2ccccc2Oc2ccccc21)(C(=O)O)[C@H]1C[C@@H]1C(=O)O | 0% | 9% | 9% | -1% | 9% | 3%
O=C(O)c1cc(N/N=C/C(Cl)=C/c2ccccc2)ccc1Cl | -4% | 14µM* | -4% | -3% | -4% | -29%
CCOc1ccccc1-c1nnc2n1N=C(c1cc(OC)ccc1OC)CS2 | . | . | . | 0% | -5% | .
O=C(Nc1cccc(S(=O)(=O)N2CCOCC2)c1)c1cn(-c2ccccc2)nc1-c1ccc(F)cc1 | ? | -4% | -1% | 2% | 3% | -30%
CCOC(=O)CC(NC(=O)c1cc2cc(Cl)ccc2oc1=O)c1ccc(C)cc1 (stereo unspecified) | -10% | -13% | . | 14µM*[quencher] | -10% | -22%
C[n+]1cnn2c1SCC1(COC1)C2 | 9% | -13% | 10µM* | -3% | -16% | 6%
Cc1ccc(N(C)C(=O)C2CCCN(c3ncnc4c3nc3n4CCCCC3)C2)cc1C (stereo unspecified) | -5% | -7% | . | 20µM*[quencher] | -5% | 1%
Cc1ccccc1NS(=O)(=O)c1cc(C(=O)Nc2cccc([N+](=O)[O-])c2)ccc1C | -13% | ? | 4% | -3% | 6% | 14µM*[quencher]
Cn1c(=O)c2c(nc(N/N=C/c3ccc(OC(=O)c4ccco4)cc3)n2Cc2ccc(F)cc2)n(C)c1=O | 10% | ? | 1% | -2% | 3% | 7.1µM*[quencher]
COc1ccccc1N1CCN(S(=O)(=O)c2ccc3nc(-c4ccccc4)[nH]c3c2)CC1 | 22µM* | 8% | 8% | 2% | -1% | ?
CCc1ccc(NC(=O)CSc2nc(=O)n(Cc3cccnc3)c3c2CCC3)cc1 | 0% | -11% | . | 1% | 1% | -8%
O=c1[nH]nc(CNc2ccc(O)cc2)c2ccccc12 | ? | 32µM* | -29% | 45µM*[fluorescent] | 28µM* | ?
CCN1C(=O)[C@H]2[C@@H]3[C@H](O)C=CC(=O)[C@H]3CC[C@H]2C1=O | -7%[11.6 µM] | -12%[11.5 µM] | . | -5%[11.2 µM] | -2%[11.2 µM] | -12%[11.6 µM]
CCN1C(=O)[C@H]2[C@H]3[C@H](O)[C@H](O)C/C(=N/OCC(C)C)[C@@H]3CC[C@@H]2C1=O | -7%[11.6 µM] | -7%[11.5 µM] | . | -2%[11.2 µM] | -2%[11.2 µM] | -8%[11.6 µM]
CC[C@H](C)[C@@H](NC(=O)O[C@@H]1C(=O)c2ccc(OC)cc2O[C@H]1c1cccc(C(F)(F)F)c1)C(=O)OC | 1% | -2% | 5% | 0% | 5% | -7%
CC(C)c1ccc(NC(=S)NCc2ccc3c(c2)OCO3)cc1 | -12% | -12% | -4% | -1% | -4% | ?
CCN(CC)S(=O)(=O)c1cccc(C(=O)/C=C2/N(C)c3ccccc3C2(C)C)c1 | 12% | -19% | -1% | 0% | 2% | -28%
CCN1CCN(CCCNC(=O)Cn2c(-c3cccs3)cc3cc(F)ccc32)CC1 | -2% | -4% | . | 141µM*[quencher] | ? | -6%
O=C(NCCc1ccccc1)c1ccc2nc(-c3ccco3)c(-c3ccco3)nc2c1 | ? | 7.1µM* | -5% | 28µM*[quencher] | 9% | ?

Screening results deposited in PubChem BioAssay by National Center for Advancing Translational Sciences (NCATS).
